Results: paper PMC7862700, “An all-to-all approach to the identification of sequence-specific readers for epigenetic DNA modifications on cytosine”

Legend:
Test in all cases: DAPPL (digital affinity profiling via proximity ligation, sequencing); 10 mM Tris-HCl pH 7.5, 50 mM NaCl, 1 mM DTT, 4% glycerol, room temperature, 30 min; GST-TFs on glutathione beads, 16-mer random dsDNA library, 0.1% formaldehyde crosslink after washing; high values mean tight binding
Settings in all cases: protein: recombinant; tags: N-terminal GST; dsDNA, one strand shown
[1] = biological target: T1, FLI1 (Homo sapiens, UniProt Q01543 1-452)
T1 sequence: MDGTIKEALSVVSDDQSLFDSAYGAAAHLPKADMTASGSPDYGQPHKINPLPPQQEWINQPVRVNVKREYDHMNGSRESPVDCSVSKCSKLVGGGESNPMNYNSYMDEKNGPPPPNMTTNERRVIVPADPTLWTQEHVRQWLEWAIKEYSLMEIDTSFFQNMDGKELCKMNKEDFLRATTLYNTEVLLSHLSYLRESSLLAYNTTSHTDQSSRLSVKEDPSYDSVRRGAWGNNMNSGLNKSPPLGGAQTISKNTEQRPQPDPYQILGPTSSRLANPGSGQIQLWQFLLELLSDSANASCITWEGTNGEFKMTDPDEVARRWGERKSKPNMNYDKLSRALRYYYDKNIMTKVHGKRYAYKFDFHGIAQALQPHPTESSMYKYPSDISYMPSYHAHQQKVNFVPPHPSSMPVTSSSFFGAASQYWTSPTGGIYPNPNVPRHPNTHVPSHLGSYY
Method in brief: (§1)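 Beads coated with glutathione captured GST-fused human transcription factors that had been expressed in yeast, and the factors were then given DNA barcodes and pooled with a tag-only sample. The pools were incubated with 200 nmole of a random double-stranded 16-mer DNA library in Tris/NaCl/DTT/glycerol buffer for 30 min at room temperature, washed, crosslinked with 0.1% formaldehyde and proximity-ligated with BsaI/T4 ligase at 37 °C for 1 h. PCR amplification and Illumina NextSeq500 sequencing came last. Binding signal is each hexamer's read frequency for a factor divided by its frequency for the tag-only sample.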

[2] = biological target: T2, ELK1 (Homo sapiens, UniProt P19419 1-428)
T2 sequence: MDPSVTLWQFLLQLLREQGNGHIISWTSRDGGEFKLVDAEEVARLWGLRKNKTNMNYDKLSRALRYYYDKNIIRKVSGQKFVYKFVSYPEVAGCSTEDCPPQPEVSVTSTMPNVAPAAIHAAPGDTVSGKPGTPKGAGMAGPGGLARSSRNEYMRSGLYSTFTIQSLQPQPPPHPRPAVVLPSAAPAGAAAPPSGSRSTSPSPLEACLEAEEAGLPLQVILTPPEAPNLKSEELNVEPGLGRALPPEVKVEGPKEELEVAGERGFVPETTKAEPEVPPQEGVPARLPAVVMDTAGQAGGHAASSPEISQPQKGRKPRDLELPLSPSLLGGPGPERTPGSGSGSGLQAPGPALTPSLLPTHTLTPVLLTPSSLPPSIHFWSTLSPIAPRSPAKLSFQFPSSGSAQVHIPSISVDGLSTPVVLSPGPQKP
Method in brief: as §1

[3] = biological target: T3, GABPA (Homo sapiens, UniProt Q06546 1-454)
T3 sequence: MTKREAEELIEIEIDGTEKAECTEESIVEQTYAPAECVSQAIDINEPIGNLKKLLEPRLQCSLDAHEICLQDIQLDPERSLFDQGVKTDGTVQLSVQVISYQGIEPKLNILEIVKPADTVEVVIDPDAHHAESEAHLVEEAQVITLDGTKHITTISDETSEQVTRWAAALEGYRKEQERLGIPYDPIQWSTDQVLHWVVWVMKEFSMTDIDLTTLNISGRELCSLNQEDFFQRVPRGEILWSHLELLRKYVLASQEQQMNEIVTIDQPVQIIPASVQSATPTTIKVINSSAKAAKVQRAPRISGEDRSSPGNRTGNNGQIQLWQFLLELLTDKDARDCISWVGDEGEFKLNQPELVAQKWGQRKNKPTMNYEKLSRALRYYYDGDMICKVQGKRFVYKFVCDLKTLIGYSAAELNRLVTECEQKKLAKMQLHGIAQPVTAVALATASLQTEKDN
Method in brief: as §1

[4] = biological target: T4, ERG (Homo sapiens, UniProt P11308 1-479)
T4 sequence: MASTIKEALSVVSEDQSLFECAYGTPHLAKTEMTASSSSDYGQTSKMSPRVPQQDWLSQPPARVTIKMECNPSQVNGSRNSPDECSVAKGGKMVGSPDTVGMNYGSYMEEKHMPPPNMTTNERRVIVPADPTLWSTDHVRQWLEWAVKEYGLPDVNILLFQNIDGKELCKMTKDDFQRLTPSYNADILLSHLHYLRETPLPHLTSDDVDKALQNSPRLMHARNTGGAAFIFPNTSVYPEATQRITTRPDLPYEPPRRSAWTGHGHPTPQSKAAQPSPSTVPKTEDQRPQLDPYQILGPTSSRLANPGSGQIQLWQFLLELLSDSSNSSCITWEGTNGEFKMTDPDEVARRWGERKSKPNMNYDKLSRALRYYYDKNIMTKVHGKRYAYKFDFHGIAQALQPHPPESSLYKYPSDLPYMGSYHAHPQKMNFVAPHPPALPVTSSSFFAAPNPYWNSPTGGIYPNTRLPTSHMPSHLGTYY
Method in brief: as §1

[5] = biological target: ELF1 (Homo sapiens, UniProt P32519 1-619)
Method in brief: as §1

[6] = biological target: T5, EHF (Homo sapiens, UniProt Q9NZC4 1-300)
T5 sequence: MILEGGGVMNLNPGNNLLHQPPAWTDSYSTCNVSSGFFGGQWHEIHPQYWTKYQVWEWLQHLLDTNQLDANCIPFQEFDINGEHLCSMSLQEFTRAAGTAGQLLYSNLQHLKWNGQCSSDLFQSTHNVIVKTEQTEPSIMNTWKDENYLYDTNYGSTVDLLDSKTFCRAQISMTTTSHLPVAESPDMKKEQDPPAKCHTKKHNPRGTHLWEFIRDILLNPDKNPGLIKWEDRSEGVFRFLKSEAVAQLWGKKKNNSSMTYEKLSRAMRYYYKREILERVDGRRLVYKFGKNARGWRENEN
Method in brief: as §1

[7] = biological target: SPI1 (Homo sapiens, UniProt P17947 1-270)
Method in brief: as §1

[8] = biological target: SPIB (Homo sapiens, UniProt Q01892 1-262)
Method in brief: as §1

[9] = biological target: T6, ELK3 (Homo sapiens, UniProt P41970 1-407)
T6 sequence: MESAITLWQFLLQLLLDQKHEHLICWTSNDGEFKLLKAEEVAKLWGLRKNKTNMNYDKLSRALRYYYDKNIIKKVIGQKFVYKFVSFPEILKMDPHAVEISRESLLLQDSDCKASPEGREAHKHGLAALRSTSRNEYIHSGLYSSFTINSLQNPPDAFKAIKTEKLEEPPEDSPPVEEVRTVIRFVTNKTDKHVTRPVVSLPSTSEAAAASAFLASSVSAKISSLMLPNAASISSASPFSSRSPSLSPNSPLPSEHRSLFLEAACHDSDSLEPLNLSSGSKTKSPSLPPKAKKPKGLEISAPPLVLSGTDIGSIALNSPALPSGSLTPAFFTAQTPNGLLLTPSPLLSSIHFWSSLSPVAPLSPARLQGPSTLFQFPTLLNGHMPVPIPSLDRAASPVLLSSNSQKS
Method in brief: as §1

[10] = biological target: T7, FEV (Homo sapiens, UniProt Q99581 1-238)
T7 sequence: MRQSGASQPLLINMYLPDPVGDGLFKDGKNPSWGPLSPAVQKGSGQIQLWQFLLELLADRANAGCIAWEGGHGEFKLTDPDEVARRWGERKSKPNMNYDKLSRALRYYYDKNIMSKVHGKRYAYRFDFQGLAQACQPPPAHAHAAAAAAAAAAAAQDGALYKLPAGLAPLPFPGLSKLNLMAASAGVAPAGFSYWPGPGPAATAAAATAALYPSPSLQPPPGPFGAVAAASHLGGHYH
Method in brief: as §1

[11] = biological target: ETV5 (Homo sapiens, UniProt P41161 1-510)
Method in brief: as §1

[12] = biological target: T8, SPIC (Homo sapiens, UniProt Q8N5J4 1-248)
T8 sequence: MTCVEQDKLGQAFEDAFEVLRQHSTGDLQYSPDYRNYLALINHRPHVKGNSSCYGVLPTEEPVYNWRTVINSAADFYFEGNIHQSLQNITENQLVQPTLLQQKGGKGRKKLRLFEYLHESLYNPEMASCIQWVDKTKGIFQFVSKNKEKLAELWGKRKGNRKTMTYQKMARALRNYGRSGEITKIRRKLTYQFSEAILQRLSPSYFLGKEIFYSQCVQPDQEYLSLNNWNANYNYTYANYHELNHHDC
Method in brief: as §1

[13] = biological target: ELF4 (Homo sapiens, UniProt Q99607 1-663)
Method in brief: as §1

[14] = biological target: T9, ELK4 (Homo sapiens, UniProt P28324-2 1-405)
T9 sequence: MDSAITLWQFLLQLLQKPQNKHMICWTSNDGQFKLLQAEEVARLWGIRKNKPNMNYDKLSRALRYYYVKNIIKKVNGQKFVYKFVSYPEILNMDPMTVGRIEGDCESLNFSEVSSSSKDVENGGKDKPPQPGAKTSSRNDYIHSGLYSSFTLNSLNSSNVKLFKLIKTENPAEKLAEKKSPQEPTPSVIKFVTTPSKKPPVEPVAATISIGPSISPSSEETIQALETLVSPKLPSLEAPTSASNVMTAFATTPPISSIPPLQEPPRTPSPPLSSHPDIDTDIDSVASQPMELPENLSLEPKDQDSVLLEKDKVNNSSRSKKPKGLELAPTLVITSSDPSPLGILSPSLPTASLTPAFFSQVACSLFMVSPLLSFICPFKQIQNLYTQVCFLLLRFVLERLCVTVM
Method in brief: as §1

[15] = biological target: T10, ETV2 (Homo sapiens, UniProt O00321 1-342)
T10 sequence: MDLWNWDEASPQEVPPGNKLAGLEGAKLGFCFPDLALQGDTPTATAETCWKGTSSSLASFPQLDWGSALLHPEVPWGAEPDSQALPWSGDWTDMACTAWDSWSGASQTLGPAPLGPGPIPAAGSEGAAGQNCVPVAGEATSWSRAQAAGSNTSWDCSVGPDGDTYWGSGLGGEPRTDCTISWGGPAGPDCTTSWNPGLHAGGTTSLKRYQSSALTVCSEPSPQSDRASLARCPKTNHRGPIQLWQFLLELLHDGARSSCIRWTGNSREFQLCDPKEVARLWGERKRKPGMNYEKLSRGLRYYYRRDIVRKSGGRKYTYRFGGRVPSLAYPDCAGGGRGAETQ
Method in brief: as §1

[16] = biological target: T11, ELF3 (Homo sapiens, UniProt P78545 1-371)
T11 sequence: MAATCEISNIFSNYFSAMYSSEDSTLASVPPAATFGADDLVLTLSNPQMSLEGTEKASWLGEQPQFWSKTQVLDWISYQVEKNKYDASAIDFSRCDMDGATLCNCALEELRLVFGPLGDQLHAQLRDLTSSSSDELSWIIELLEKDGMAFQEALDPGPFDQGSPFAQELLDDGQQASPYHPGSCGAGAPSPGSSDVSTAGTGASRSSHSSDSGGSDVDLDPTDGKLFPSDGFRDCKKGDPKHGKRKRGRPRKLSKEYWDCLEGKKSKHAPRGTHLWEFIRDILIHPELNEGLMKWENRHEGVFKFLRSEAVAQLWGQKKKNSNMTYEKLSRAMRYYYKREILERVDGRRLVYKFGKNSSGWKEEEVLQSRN
Method in brief: as §1

[17] = biological target: ETV1 (Homo sapiens, UniProt P50549 1-477)
Method in brief: as §1

ETV1, sequence (P50549 whole entry): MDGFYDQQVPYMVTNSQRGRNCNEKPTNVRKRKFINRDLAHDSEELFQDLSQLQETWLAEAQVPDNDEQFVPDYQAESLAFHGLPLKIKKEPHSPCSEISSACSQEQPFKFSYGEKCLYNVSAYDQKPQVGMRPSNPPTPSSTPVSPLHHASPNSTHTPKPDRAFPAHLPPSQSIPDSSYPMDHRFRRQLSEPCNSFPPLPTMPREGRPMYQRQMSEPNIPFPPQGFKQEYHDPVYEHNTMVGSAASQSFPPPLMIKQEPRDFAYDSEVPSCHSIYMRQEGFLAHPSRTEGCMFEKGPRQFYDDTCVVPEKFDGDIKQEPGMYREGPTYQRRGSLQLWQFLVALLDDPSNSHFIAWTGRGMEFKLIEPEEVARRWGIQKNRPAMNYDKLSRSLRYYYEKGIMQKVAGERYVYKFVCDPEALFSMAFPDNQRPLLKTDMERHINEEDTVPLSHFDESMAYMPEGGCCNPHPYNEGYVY
ELF1, sequence (P32519 whole entry): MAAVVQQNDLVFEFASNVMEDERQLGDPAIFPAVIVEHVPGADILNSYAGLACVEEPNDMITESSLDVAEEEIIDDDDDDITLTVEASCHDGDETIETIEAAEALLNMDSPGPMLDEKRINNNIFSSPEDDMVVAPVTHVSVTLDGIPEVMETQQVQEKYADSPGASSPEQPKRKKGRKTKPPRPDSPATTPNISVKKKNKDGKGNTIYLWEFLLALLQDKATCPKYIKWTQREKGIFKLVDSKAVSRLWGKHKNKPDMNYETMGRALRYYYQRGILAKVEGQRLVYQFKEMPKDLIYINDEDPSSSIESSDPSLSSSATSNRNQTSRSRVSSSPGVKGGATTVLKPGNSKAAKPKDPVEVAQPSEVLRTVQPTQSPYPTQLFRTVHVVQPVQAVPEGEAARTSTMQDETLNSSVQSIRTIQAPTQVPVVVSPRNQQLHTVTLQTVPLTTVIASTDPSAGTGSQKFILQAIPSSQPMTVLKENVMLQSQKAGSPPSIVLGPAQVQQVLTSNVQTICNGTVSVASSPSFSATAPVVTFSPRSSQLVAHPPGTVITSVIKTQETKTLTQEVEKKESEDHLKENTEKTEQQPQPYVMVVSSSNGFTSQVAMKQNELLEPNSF
SPIB, sequence (Q01892 whole entry): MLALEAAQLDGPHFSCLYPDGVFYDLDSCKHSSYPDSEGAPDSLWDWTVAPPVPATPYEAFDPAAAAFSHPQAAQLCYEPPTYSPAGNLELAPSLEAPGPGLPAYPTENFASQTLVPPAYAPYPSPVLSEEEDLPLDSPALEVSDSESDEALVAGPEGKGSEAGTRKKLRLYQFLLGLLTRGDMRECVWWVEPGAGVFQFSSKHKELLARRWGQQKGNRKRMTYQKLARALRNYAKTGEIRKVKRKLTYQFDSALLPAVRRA
ETV5, sequence (P41161 whole entry): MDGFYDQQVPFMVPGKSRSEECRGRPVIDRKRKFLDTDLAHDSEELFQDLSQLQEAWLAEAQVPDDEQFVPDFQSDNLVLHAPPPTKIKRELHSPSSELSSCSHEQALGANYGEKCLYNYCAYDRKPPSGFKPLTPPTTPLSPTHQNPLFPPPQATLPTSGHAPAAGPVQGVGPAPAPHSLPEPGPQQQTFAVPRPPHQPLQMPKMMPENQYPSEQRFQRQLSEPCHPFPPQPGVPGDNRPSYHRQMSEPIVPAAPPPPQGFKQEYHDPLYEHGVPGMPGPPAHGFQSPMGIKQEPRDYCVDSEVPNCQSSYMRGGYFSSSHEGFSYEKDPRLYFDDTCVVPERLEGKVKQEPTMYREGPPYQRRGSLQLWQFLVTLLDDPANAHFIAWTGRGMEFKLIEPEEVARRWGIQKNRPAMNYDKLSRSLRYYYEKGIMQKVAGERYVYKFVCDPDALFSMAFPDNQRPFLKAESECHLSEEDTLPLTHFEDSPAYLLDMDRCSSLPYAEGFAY
ELF4, sequence (Q99607 whole entry): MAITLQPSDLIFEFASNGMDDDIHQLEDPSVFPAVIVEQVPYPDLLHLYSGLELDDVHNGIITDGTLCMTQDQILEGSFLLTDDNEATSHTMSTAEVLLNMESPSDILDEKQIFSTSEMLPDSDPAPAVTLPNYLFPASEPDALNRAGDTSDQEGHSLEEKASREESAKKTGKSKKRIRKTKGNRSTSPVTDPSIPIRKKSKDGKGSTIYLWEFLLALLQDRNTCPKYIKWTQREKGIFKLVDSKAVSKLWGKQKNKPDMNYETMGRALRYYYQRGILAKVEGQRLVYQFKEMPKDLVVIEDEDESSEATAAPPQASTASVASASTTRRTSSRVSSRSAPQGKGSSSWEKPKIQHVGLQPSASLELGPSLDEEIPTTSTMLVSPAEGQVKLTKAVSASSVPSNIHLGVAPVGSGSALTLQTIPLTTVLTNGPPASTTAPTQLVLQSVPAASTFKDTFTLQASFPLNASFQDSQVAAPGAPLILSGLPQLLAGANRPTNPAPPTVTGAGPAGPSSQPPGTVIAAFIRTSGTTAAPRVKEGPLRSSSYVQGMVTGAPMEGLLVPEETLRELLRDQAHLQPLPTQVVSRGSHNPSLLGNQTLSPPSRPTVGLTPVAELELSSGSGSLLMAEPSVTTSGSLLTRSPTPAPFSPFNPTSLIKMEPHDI

Sequence	binding signal [1]	binding signal [2]	binding signal [3]	binding signal [4]	binding signal [5]	binding signal [6]	binding signal [7]	binding signal [8]	binding signal [9]	binding signal [10]	binding signal [11]	binding signal [12]	binding signal [13]	binding signal [14]	binding signal [15]	binding signal [16]	binding signal [17]
ACAACA	1.22 fold enrichment (6-mer frequency, TF over GST control)	1.24 fold enrichment (6-mer frequency, TF over GST control)	1.23 fold enrichment (6-mer frequency, TF over GST control)	1.2 fold enrichment (6-mer frequency, TF over GST control)	1.29 fold enrichment (6-mer frequency, TF over GST control)	1.24 fold enrichment (6-mer frequency, TF over GST control)	1.18 fold enrichment (6-mer frequency, TF over GST control)	1.19 fold enrichment (6-mer frequency, TF over GST control)	1.19 fold enrichment (6-mer frequency, TF over GST control)	1.2 fold enrichment (6-mer frequency, TF over GST control)	1.16 fold enrichment (6-mer frequency, TF over GST control)	1.13 fold enrichment (6-mer frequency, TF over GST control)	1.19 fold enrichment (6-mer frequency, TF over GST control)	1.14 fold enrichment (6-mer frequency, TF over GST control)	1.28 fold enrichment (6-mer frequency, TF over GST control)	1.32 fold enrichment (6-mer frequency, TF over GST control)	1.23 fold enrichment (6-mer frequency, TF over GST control)
GTATCA	1.14 fold enrichment (6-mer frequency, TF over GST control)	1.07 fold enrichment (6-mer frequency, TF over GST control)	1.18 fold enrichment (6-mer frequency, TF over GST control)	1.05 fold enrichment (6-mer frequency, TF over GST control)	1.05 fold enrichment (6-mer frequency, TF over GST control)	1.1 fold enrichment (6-mer frequency, TF over GST control)	1.06 fold enrichment (6-mer frequency, TF over GST control)	1.02 fold enrichment (6-mer frequency, TF over GST control)	1.1 fold enrichment (6-mer frequency, TF over GST control)	1.04 fold enrichment (6-mer frequency, TF over GST control)	1.01 fold enrichment (6-mer frequency, TF over GST control)	1.03 fold enrichment (6-mer frequency, TF over GST control)	1.05 fold enrichment (6-mer frequency, TF over GST control)	1.12 fold enrichment (6-mer frequency, TF over GST control)	1.12 fold enrichment (6-mer frequency, TF over GST control)	1.17 fold enrichment (6-mer frequency, TF over GST control)	1.05 fold enrichment (6-mer frequency, TF over GST control)
